Screening results: PubChem BioAssay, several laboratories
An excerpt weighted towards active compounds, which were near 27% of everything screened.
CYP2C9 inh: blocks human cytochrome P450 2C9. CYP2C9 Supersomes, luciferin-H conversion, luminescence. inhibition, % at 5 µM. 20% of 96,000 active. AID 777;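 active = blocking of liver enzyme CYP2C9 beyond about 50% at 5 µM, limit read from the data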
Target sequence (P11712 whole entry, looked up): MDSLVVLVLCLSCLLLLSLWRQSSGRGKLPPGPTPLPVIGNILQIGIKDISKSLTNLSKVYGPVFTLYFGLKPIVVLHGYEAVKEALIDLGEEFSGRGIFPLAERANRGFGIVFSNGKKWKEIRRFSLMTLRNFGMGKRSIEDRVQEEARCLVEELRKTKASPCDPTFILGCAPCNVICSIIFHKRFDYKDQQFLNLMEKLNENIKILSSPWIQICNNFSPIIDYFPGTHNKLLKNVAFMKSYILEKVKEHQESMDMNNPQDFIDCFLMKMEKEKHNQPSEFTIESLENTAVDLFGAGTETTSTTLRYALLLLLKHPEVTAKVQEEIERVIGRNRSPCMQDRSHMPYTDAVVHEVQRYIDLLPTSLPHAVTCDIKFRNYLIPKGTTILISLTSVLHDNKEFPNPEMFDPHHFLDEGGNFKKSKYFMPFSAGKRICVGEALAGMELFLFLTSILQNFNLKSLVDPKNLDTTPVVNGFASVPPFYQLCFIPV
CYP2C19 inh: human CYP2C19 inhibition; CYP2C19 Supersomes, luciferin-H EGE luminescence, 30 min; inhibition, % at 5 µM; 21% of 96,000 active; AID 778;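 active = CYP2C19 inhibition above a set limit at 5 µM in the primary screen, cut at about 50% in these data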;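 also: plate controls were negative control wells for no effect and 2.5 mM tranylcypromine positive control for full effect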
sEH act: increases human soluble epoxide hydrolase activity | purified human sEH enzymatic activity, activator screen | AID 717 | 0.04% of 91,000 active | P34913 | activation, % at 2 µM; in the data active = activation above about 37%
sEH inh: soluble epoxide hydrolase (human) inhibition. AID 707. inhibition, % at 2 µM. recombinant human sEH enzymatic activity assay. 0.34% of 91,000 active. P34913; in the data active = inhibition above about 80%
CYP2C9 act: increases human cytochrome P450 2C9 activity; P11712; recombinant CYP2C9, luciferin-H conversion, luminescence; hits give high values; factor 1 = untreated enzyme, 0 = blocked; activation factor at 5 µM; 1.4% of 96,000 active;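 active = activation factor of 2 or more for CYP2C9 at a 5 µM dose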;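 also: 0 = sulfaphenazole-blocked wells and 1 = vehicle-only wells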
CYP2C19 activ: increases human CYP2C19 enzyme activity; P33261; recombinant CYP2C19, luciferin-H EGE luminescence; hits give high values; 0 = fully inhibited enzyme, 1 = untreated enzyme; activation factor at 5 µM; 96,000 tested, under 10 active;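 active = activation factor of at least 2 at 5 µM in the primary screen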;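 also: 0 = wells with 2.5 mM tranylcypromine and 1 = vehicle-only wells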
* hit, by the source's call; · = no result given.

SMILES	CYP2C9 inh	CYP2C19 inh	sEH act	sEH inh	CYP2C9 act	CYP2C19 activ
Cc1cc2c(cc1C)NC(c1c(C)n(C)n(-c3ccccc3)c1=O)C1=C(CC(C)(C)CC1=O)N2 (stereo unspecified)	-17	-6	-8	8	1.2	1.1
Cc1ccc2c(n1)sc1c(N)ncnc12	-3	-6	-6	6	1	1.1
COc1ccc(N=Nc2nc3ccc(Br)cc3n2C)cc1	-15	14	-1	0	1.1	0.9
CCOc1ccc(NS(=O)(=O)c2ccc(N)cc2)cc1	70*	54*	-4	2	0.3	0.5
O=C(c1ccc([N+](=O)[O-])cc1)N(Cc1ccc(Br)cc1)N1C(=O)CCCC1=O	27	73*	-3	2	0.7	0.3
Cc1occc1C(=O)N1CCN(Cc2ccccc2)CC1	33	90*	-5	6	0.7	0.1
CC1=C(OC(=O)c2ccccc2)C(C)(C)C(c2ccccc2)OC1=O (stereo unspecified)	28	40	18	-15	0.7	0.6
CCOC(=O)c1cccc(NC(=O)Cn2cc3c(n2)CCC(C)C3)c1 (stereo unspecified)	75*	29	·	·	0.2	0.7
CCC(Oc1ccccc1)C(=O)Nc1nc2c(s1)C(=O)CC(C)(C)C2 (stereo unspecified)	54*	12	-2	2	0.5	0.9
O=C(NC1CCCCC1)N1CCN(C(=O)c2ccco2)CC1	5	8	3	-4	0.9	0.9
OCCN(Cc1ccccc1)Cc1ccc(C(F)(F)F)cc1	50*	95*	4	-1	0.5	0
COc1cccc(NC(=O)Cn2c(=O)c3c(ncn3Cc3ccccc3)n(Cc3ccccc3)c2=O)c1	-6	6	-6	8	1.1	0.9
CCC(Cc1ccccc1)NC(=O)CCn1cccc1 (stereo unspecified)	66*	66*	-15	18	0.3	0.3
COCCn1c(SCC(=O)NCc2ccccc2)nnc1-c1ccco1	·	·	-6	6	·	·
COC(=O)Cc1c(C)c2ccc(OC(=O)c3ccccc3)cc2oc1=O	-9	0	12	-15	1.1	1
Cc1cc(Cl)ccc1NC(=S)NCc1ccc(Cl)cc1	52*	52*	0	3	0.5	0.5
COc1ccc(C2N(c3cc(Cl)ccc3OC)C(=O)C3CCCN32)cc1 (stereo unspecified)	-85	77*	-19	17	1.8	0.2
Cc1nc2ccccn2c1C(=O)Nc1ccc2c(c1)OCCO2	·	·	-1	4	·	·
CCOc1cc(C(=O)NCCOC)ccc1OC	-3	2	3	0	1	1
Cc1ccc2[nH]c3c(N4CCN(Cc5ccccc5)CC4)ncnc3c2c1	95*	78*	·	·	0.1	0.2
Cc1cc(NS(=O)(=O)c2ccc(NC(=S)NC(=O)c3ccc(Cl)cc3Cl)cc2)no1	25	0	5	-3	0.7	1
COc1ccc(/C=C/C(=O)c2ccccc2)cc1COc1ccccc1F	74*	41	2	0	0.3	0.6
O=C(Oc1ccccc1)c1ccccc1OS(=O)(=O)c1ccccc1	59*	44	-10	10	0.4	0.6
COc1cc(CN2CCN(c3ccc(C)cc3)CC2)cc([N+](=O)[O-])c1O	9	1	27	-26	0.9	1
Cc1cc2nc(C)n(CCCNC(=O)Nc3cccc4ccccc34)c2cc1C	57*	46	-15	14	0.4	0.5
SMILES	CYP2C9 inh	CYP2C19 inh	sEH act	sEH inh	CYP2C9 act	CYP2C19 activ
COc1cccc(C(=O)N(Cc2nc(-c3ccc(C)cc3)no2)C(C)C)c1	41	12	-4	9	0.6	0.9
CC(=O)c1cc(-c2ccc(F)cc2)n(CC(=O)NCc2cccs2)c1C	49	81*	3	-2	0.5	0.2
CCOC(=O)c1c(C)[nH]c(C(=O)OCC(=O)NC(C)C)c1C	45	4	-11	11	0.6	1
COc1cc2c(cc1OC)C(c1cccc(OC)c1OC)CC(=O)N2 (stereo unspecified)	32	18	8	-4	0.7	0.8
CCC(C)NC(=O)C1c2ccccc2C(=O)N(c2ccc(OC)cc2)C1c1ccc(OC)cc1 (stereo unspecified)	15	0	-2	3	0.8	1
NCCCCCc1nnc(SCC(=O)Nc2cccc(Cl)c2)o1	57*	48	3	-4	0.4	0.5
CC(C)(C)c1nn(-c2ccccc2)c2[nH]c(=O)c(CNc3ccc4c(c3)OCCO4)cc12	8	6	12	-18	0.9	0.9
CNC(=O)CN(c1ccc(F)cc1)S(=O)(=O)c1cc(C)ccc1OC	80*	82*	10	-10	0.2	0.2
COc1ccc(N2CCN(C(=O)CN(c3ccccc3)S(=O)(=O)c3ccc(OC)cc3)CC2)cc1	12	-19	-4	3	0.9	1.2
Cn1c(Cl)cnc1C1CC(=O)c2cc(Cl)ccc2O1 (stereo unspecified)	46	81*	·	·	0.5	0.2
Cc1ccccc1Nc1nnc(SCc2cc([N+](=O)[O-])cc3c2OCOC3)s1	62*	100*	4	-3	0.4	0
COc1ccc(-c2cc(C(F)(F)F)nc(S(C)(=O)=O)n2)cc1	42	5	-6	4	0.6	0.9
CS(=O)(=O)Nc1ccc(S(=O)(=O)N2CCOCC2)cc1	4	3	-12	11	1	1
O=C(Nc1ccc2c(c1)OCO2)c1cnn2c(C(F)(F)F)cc(-c3ccco3)nc12	17	0	20	-22	0.8	1
Cc1ccc(S(=O)(=O)NC(CC(=O)N2CCc3ccccc32)c2ccco2)cc1 (stereo unspecified)	40	33	·	·	0.6	0.7
CCn1c(SCC(=O)N2c3ccccc3Sc3ccc(Cl)cc32)nc2c1c(=O)n(C)c(=O)n2C	·	·	3	2	·	·
Cn1c(Cl)nc2c1c(=O)n(Cc1cccc(Br)c1)c(=O)n2C	39	94*	·	·	0.6	0.1
COc1ccc(CN(Cc2ccccn2)C(=O)CN2C(=O)COc3ccccc32)cc1	42	47	7	-6	0.6	0.5
CCOC(=O)c1cnc(SC2CC(=O)N(c3cccc(OC)c3)C2=O)nc1N (stereo unspecified)	73*	36	4	-3	0.3	0.6
CC(C)NC(=O)NC(=O)COc1cccc2c1OC(C)(C)C2	32	93*	0	2	0.7	0.1
CN(C)/C=C(/C#N)C(=O)c1cccc(Oc2ccc(C(C)(C)C)cc2)c1	50	78*	-6	7	0.5	0.2
O=C(NCc1ccc2c(c1)OCO2)C1CC(=O)N(c2ccc(O)cc2)C1 (stereo unspecified)	-113	25	-2	1	2.1*	0.7
CCN(CC)C(=O)Oc1ccc(NC(C)=O)cc1	-12	-12	0	3	1.1	1.1
CN(C)c1nc(N)nc(Cn2ccnc2)n1	-6	54*	18	-15	1.1	0.5
Cc1ccc(C(=O)NCCNC(=O)CN2CCOCC2)cc1	-6	-1	16	-16	1.1	1
